Test results published in the antibiotic and cytotoxicity screens of Wong et al. (2023).
Hit rate of the full screen: of about 39,000 compounds, about 3,300 (8.5%) were called active. Shown is part of a subset that was picked to be rich in actives.

The molecules below were run on HepG2 (assay: cytotoxicity call (relative viability < 0.9)). Settings: 10 µM.

| SMILES | cytotoxicity call |
| --- | --- |
| C[C@H]1CN([C@@H](C)CO)C(=O)Cc2cc(NC(=O)Nc3ccc4c(c3)OCO4)ccc2O[C@H]1CN(C)C(=O)Nc1ccc(C(F)(F)F)cc1 | active |
| CC(C)[Si](C#CCCc1ccccc1)(O[C@H](c1ccccc1)c1cn(Cc2ccccc2)nn1)C(C)C | inactive |
| Cc1ccc(S(=O)(=O)N(C)C[C@H]2OCCCC[C@@H](C)Oc3ccc(NC(=O)Nc4ccc(C(F)(F)F)cc4)cc3C(=O)N([C@@H](C)CO)C[C@@H]2C)cc1 | active |
| C[C@H]1CN([C@@H](C)CO)C(=O)Cc2cc(NC(=O)C3CC3)ccc2O[C@@H]1CN(C)Cc1ccc(Oc2ccccc2)cc1 | inactive |
| CCOc1ccn(-c2ccc(F)cc2)c(=O)c1C(=O)Nc1ccc(Oc2ccnc(N)c2Cl)c(F)c1 | inactive |
| COCCNC(=O)C[C@H]1C[C@H]2c3cc(NC(=O)CN(C)C)ccc3O[C@H]2[C@@H](CO)O1 | inactive |
| CC(=O)Nc1ccccc1 | inactive |
| OC[C@H]1O[C@@H](n2cnc3c(NCc4ccco4)ncnc32)[C@H](O)[C@@H]1O | active |
| COc1ccc(NC(=O)N(C)C[C@@H]2Oc3ccc(NC(=O)Nc4ccc(C(F)(F)F)cc4)cc3CC(=O)N([C@H](C)CO)C[C@@H]2C)cc1 | inactive |
| NS(=O)(=O)c1ccc(NC(=O)[C@H]2CCCNC2=O)cc1 | inactive |
| C[C@@H]1CCCCO[C@@H](CN(C)Cc2ccc(C(F)(F)F)cc2)[C@@H](C)CN([C@@H](C)CO)C(=O)c2cc(NS(=O)(=O)c3ccccc3)ccc2O1 | active |
| Cc1ccc(S(=O)(=O)Nc2ccc3c(c2)C(=O)N([C@@H](C)CO)C[C@@H](C)[C@H](CN(C)C(=O)Nc2cccc4ccccc24)OCCCC[C@H](C)O3)cc1 | inactive |
| CN1C(=O)c2cc(NC(=O)c3cnccn3)ccc2OC[C@H]2O[C@@H](CC(=O)N[C@H]3CCN(Cc4ccccc4)C3)CC[C@H]21 | inactive |
| C[C@@H]1CN([C@@H](C)CO)C(=O)c2cc(NC(=O)Nc3ccc4c(c3)OCO4)ccc2O[C@H]1CN(C)Cc1ccc(C(F)(F)F)cc1 | inactive |
| O=C(CCCCCC(=O)N/N=C/[C@H](O)[C@@H](O)[C@@H](O)[C@H](O)CO)NO | inactive |
| c1cn(-c2ccc(-n3ccnc3)nn2)cn1 | inactive |
| C[C@@H]1CN([C@H](C)CO)C(=O)Cc2cc(NS(=O)(=O)c3ccc(F)cc3)ccc2O[C@H]1CN(C)Cc1ccc(Cl)c(Cl)c1 | active |
| C[C@@H]1CN([C@H](C)CO)S(=O)(=O)c2ccc(C#Cc3ccncc3)cc2O[C@@H]1CN(C)C(=O)Nc1ccc2c(c1)OCO2 | active |
| O=C(C1CC1)N1CCN(c2ncccn2)CC1 | inactive |
| C[C@@H]1CCCCO[C@H](CN(C)C(=O)Nc2ccc(F)cc2)[C@@H](C)CN([C@@H](C)CO)C(=O)c2cc(NC(=O)Nc3ccc(C(F)(F)F)cc3)ccc2O1 | inactive |
| O=C(/C=C/c1ccc(O)c(O)c1)O[C@@H]1C[C@](OC(=O)/C=C/c2ccc(O)c(O)c2)(C(=O)O)C[C@@H](O)[C@H]1O | inactive |

| SMILES | cytotoxicity call |
| --- | --- |
| C[C@H]1CN([C@@H](C)CO)C(=O)c2cc(NC(=O)Nc3ccccc3)ccc2O[C@H]1CN(C)Cc1ccc(-c2ccccc2)cc1 | inactive |
| C[C@@H]1CCCCO[C@H](CN(C)Cc2ccc3c(c2)OCO3)[C@@H](C)CN([C@H](C)CO)C(=O)c2cc(NC(=O)Nc3ccc(C(F)(F)F)cc3)ccc2O1 | active |
| C[C@H]1CN([C@@H](C)CO)C(=O)c2cc(NC(=O)Nc3ccc4c(c3)OCO4)ccc2O[C@H]1CN(C)Cc1ccc(Cl)c(Cl)c1 | inactive |
| C[C@H](CO)N1C[C@H](C)[C@H](CN(C)C(=O)Nc2cccc3ccccc23)Oc2ccc(NC(=O)CCC(F)(F)F)cc2C1=O | inactive |
| C[C@@H]1CN([C@H](C)CO)C(=O)c2cccc(NC(=O)Nc3ccc(F)cc3)c2O[C@@H]1CN(C)S(=O)(=O)c1cn(C)cn1 | inactive |
| COc1ccc(COC[C@]23N=C4SCc5ccccc5CN4[C@H](c4ccccc4O2)[C@H]3CO[Si](C)(C)C(C)(C)C)cc1 | inactive |
| C[C@@H]1CCCCO[C@@H](CN(C)S(=O)(=O)c2ccc(Cl)cc2)[C@@H](C)CN([C@H](C)CO)C(=O)c2cc(NS(=O)(=O)c3ccc(Cl)cc3)ccc2O1 | inactive |
| C[C@H]1CNC(=CC(=O)c2ccccc2)C(=O)N1 | inactive |
| C[C@@H]1CCCCO[C@H](CN(C)C(=O)Nc2ccc(C(F)(F)F)cc2)[C@H](C)CN([C@H](C)CO)C(=O)c2cc(NS(=O)(=O)c3ccc(Cl)cc3)ccc2O1 | active |
| COc1ccc(S(=O)(=O)N(C)C[C@@H]2OCCCC[C@@H](C)Oc3ccc(NS(=O)(=O)c4ccc(Cl)cc4)cc3C(=O)N([C@@H](C)CO)C[C@H]2C)cc1 | active |
| COCCN1CCC(N(Cc2ccc(-c3ccc(C(F)(F)F)cc3)cc2)C(=O)Cn2c(SCc3cccc(F)c3F)cc(=O)c3ccccc32)CC1 | active |
| Cc1ccc(S(=O)(=O)N(C)C[C@@H]2Oc3ccc(NS(=O)(=O)c4ccccc4)cc3C(=O)N([C@H](C)CO)C[C@@H]2C)cc1 | inactive |
| C[C@@H]1CN([C@H](C)CO)S(=O)(=O)c2ccc(C#Cc3cccc(F)c3)cc2O[C@H]1CN(C)S(=O)(=O)c1ccccc1F | inactive |
| O=C(CCCCCNC(=O)OCc1ccc(CO[C@@H]2C[C@H](C3CCCCC3)C=C(C(=O)N3CCCCCCC3)O2)cc1)NO | inactive |
| C[C@@H]1CN([C@@H](C)CO)C(=O)c2c(c3ccccc3n2C)-c2ccccc2CO[C@@H]1CN(C)C(=O)N[C@H](C)c1ccccc1 | inactive |
| Cn1cc(N2C[C@]3(COCCN(C(=O)C4(C#N)CC4)C3)OCC2=O)cn1 | inactive |
| COc1ccc(S(=O)(=O)Nc2ccc3c(c2)C(=O)N([C@@H](C)CO)C[C@@H](C)[C@@H](CN(C)C(=O)Nc2ccc(C(F)(F)F)cc2)OCCCC[C@@H](C)O3)cc1 | active |
| C[C@H]1CCCCO[C@@H](CN(C)Cc2ccc(C(F)(F)F)cc2)[C@@H](C)CN([C@@H](C)CO)C(=O)c2cc(NC(=O)NC3CCCCC3)ccc2O1 | active |
| COc1ccc(NC(=O)Nc2ccc3c(c2)C(=O)N([C@@H](C)CO)C[C@@H](C)[C@H](CN(C)Cc2ccc(C(F)(F)F)cc2)OCCCC[C@H](C)O3)cc1 | inactive |
| C[C@H](CO)N1C[C@H](C)[C@@H](CN(C)C(=O)Nc2ccc3c(c2)OCO3)Oc2c(NC(=O)C3CCOCC3)cccc2C1=O | inactive |
| CN(C)CC(=O)N1[C@@H](CO)[C@H](c2ccc(C3=CCCC3)cc2)C12CN(S(=O)(=O)Cc1ccccc1)C2 | inactive |

| SMILES | cytotoxicity call |
| --- | --- |
| C[C@@H]1CN([C@@H](C)CO)C(=O)Cc2cc(NS(=O)(=O)c3ccc(F)cc3)ccc2O[C@@H]1CN(C)Cc1ccc(Cl)c(Cl)c1 | active |
| C[C@@H]1CN([C@@H](C)CO)S(=O)(=O)c2ccc(C#Cc3cccc(F)c3)cc2O[C@@H]1CN(C)S(=O)(=O)c1ccccc1F | inactive |
| C[C@@H]1CCCCO[C@@H](CN(C)Cc2ccc(Cl)c(Cl)c2)[C@@H](C)CN([C@@H](C)CO)C(=O)c2cc(NC(=O)Nc3cccc4ccccc34)ccc2O1 | active |
| COc1cccc(S(=O)(=O)Nc2ccc3c(c2)[C@@H]2C[C@H](CC(=O)N4CCCCC4)O[C@@H](CO)[C@@H]2O3)c1 | inactive |
| C[C@@H]1CCCCO[C@H](CN(C)C(=O)c2ccccc2)[C@@H](C)CN([C@H](C)CO)C(=O)c2cc(NS(=O)(=O)c3ccccc3)ccc2O1 | inactive |
| CCOC(=O)c1ccc(NC(=S)N[C@@H](NC(=O)c2ccc(Br)cc2)C(Cl)(Cl)Cl)cc1 | inactive |
| C[C@H](CO)N1C[C@H](C)[C@H](CN(C)Cc2ccc(C(F)(F)F)cc2)Oc2ccc(NC(=O)Nc3ccc(C(F)(F)F)cc3)cc2C1=O | active |
| Cc1ccc(S(=O)(=O)Nc2ccc3c(c2)C(=O)N([C@H](C)CO)C[C@H](C)[C@H](CN(C)CC2CCCCC2)OCCCC[C@H](C)O3)cc1 | active |
| Cc1ccc(S(=O)(=O)Nc2ccc3c(c2)C(=O)N([C@H](C)CO)C[C@@H](C)[C@H](CN(C)C(=O)Nc2ccc(C(F)(F)F)cc2)OCCCC[C@@H](C)O3)cc1 | inactive |
| C[C@@H]1CN([C@@H](C)CO)C(=O)c2cc(NC(=O)CCCCCC(=O)Nc3ccccc3N)ccc2O[C@H]1CN(C)C(=O)Nc1cccc2ccccc12 | inactive |
| COc1ccc(CN(C)C[C@H]2OCCCC[C@@H](C)Oc3ccc(NC(=O)Cc4ccccc4)cc3C(=O)N([C@H](C)CO)C[C@H]2C)cc1 | inactive |
| COc1ccc(NC(=O)Nc2ccc3c(c2)C(=O)N([C@@H](C)CO)C[C@H](C)[C@H](CN(C)Cc2ccccc2)OCCCC[C@@H](C)O3)cc1 | inactive |
| C[C@@H]1CCCCO[C@H](CN(C)S(=O)(=O)c2ccc(Cl)cc2)[C@@H](C)CN([C@@H](C)CO)C(=O)c2cc(NC(=O)Nc3ccc4c(c3)OCO4)ccc2O1 | inactive |
| O=C1CN(N=Cc2ccc(-c3ccc([N+](=O)[O-])cc3)o2)C(=O)[N-]1.[Na+] | inactive |
| C[C@@H]1CCCCO[C@@H](CN(C)Cc2ccc(Cl)c(Cl)c2)[C@@H](C)CN([C@H](C)CO)C(=O)c2cc(NS(C)(=O)=O)ccc2O1 | inactive |
| CC(C)CC#Cc1ccc2c(c1)O[C@H](CN(C)C(=O)c1ccccn1)[C@H](C)CN([C@H](C)CO)S2(=O)=O | inactive |
| C[C@@H]1CN([C@@H](C)CO)C(=O)Cc2cc(NC(=O)C3CC3)ccc2O[C@H]1CN(C)C(=O)NC1CCCCC1 | inactive |
| CCS(=O)(=O)NCC[C@@H]1CC[C@@H](NC(=O)C2CC2)[C@@H](CO)O1 | inactive |
| COc1ccc(CNC(=O)C[C@H]2C[C@H]3c4cc(NC(=O)NC5CCCC5)ccc4O[C@H]3[C@H](CO)O2)cc1 | inactive |
| CN1CCN(C(=O)C[C@H]2CC[C@H]3[C@@H](COc4ccc(NC(=O)C5CCOCC5)cc4C(=O)N3C)O2)CC1 | inactive |
